The list is not random: actives were taken first. Their share in the collection is about 7.9%.
HT1080 IDH1KD tx: kills HT-1080 cells with IDH1 knockdown. Potency, µM (top dose mostly 46.1 µM), inactives show at the top dose activity, negative = toxicity, most hits filed as cytotoxic. hit rate 2% among 360,000. HT-1080 IDH1 knockdown viability, ATP luminescence, 48 h;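 further: 0% = DMSO wells and -100% = cell-free medium wells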
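Using the IDH1-knockdown HT-1080 line run in the same batch and compound series as the NT line, viability after 48 h at 37 °C was determined by CellTiter-Glo luminescence and expressed as % activity.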
MCF10A rereplic: induces DNA re-replication in MCF 10a normal breast cells | Potency, µM (highest dose often 46.1 µM), for inactives: at the top dose activity, positive = re-replication, actives largely listed as activators | hit rate 2.9% among 350,000 | AID 624296 | MCF 10A DNA re-replication, Hoechst nuclear intensity, 48 h; further: % of control where 0% means no effect; nearly all actives have a fitted effect of over 50% in size
HT1080-NT tox: kills 2HG-producing HT-1080-NT fibrosarcoma cells | HT-1080-NT fibrosarcoma viability, CellTiter-Glo ATP luminescence, 48 h | Potency, µM (doses to about 46.1 µM), without a hit: at the top dose activity, negative = less viability, usual class: cytotoxic | hit rate 1.6% among 360,000 | AID 686970;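 further: NT is the 2HG producing partner of a matched IDH1 knockdown line; 0% = DMSO-treated cells and -100% = media-only wells without cells; nearly all actives have a fitted effect of over 55% in size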
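Luminescent CellTiter-Glo readout after 48 hours of compound exposure at 37 degrees C defined viability of HT-1080-NT cells. Activity was normalized to DMSO wells and cell-free media wells; concentration-response curves were fitted and assigned curve classes.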
KB-3-1 cytotox: KB-3-1 parental cell cytotoxicity; hit rate 1.4% among 400,000; KB-3-1 viability, CellTiter-Glo ATP luminescence, 72 h; Potency, µM (doses to about 46.1 µM), hits mostly cytotoxic; further: on the % scale 0 is the no-effect control and ±100 the full control effect; nearly all actives have a fitted effect of over 60% in size
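Viability of parental KB-3-1 cells, measured by CellTiter-Glo luminescence, followed a 72 h incubation at 37 °C with pinned compounds in phenol-red-free DMEM containing 10% FBS.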
KB-V1 MDR tox: kills drug-selected multidrug resistant KB-V1 cells; KB-V1 MDR cells viability, CellTiter-Glo, 72 h; Potency, µM (top dose mostly 46.1 µM), usual class: cytotoxic; hit rate 3.4% among 400,000; AID 1347076; further: on the % scale 0 is the no-effect control and ±100 the full control effect; nearly all actives have a fitted effect of over 60% in size
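qHTS viability screen in drug-selected KB-V1 MDR cells: 72 h compound treatment at 37 degrees C, ATP luminescence end point.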
SW480 rerep: induces DNA re-replication in SW480 colon adenocarcinoma cells; SW480 DNA re-replication, Hoechst DNA content imaging, 48 h; hit rate 1.8% among 340,000; Potency, µM (top dose mostly 46.1 µM), without a hit: at the highest dose re-replication activation, hits mostly activators; further: % of control where 0% means no effect; nearly all actives have a fitted effect of over 55% in size
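DNA re-replication was detected as more nuclei of elevated Hoechst intensity after 48 hr exposure to compound (23 nL pinned per well of 250 cells).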
Starred values were filed as active, the others as inactive; i = inactive; ? = inconclusive; . = not tested or not shown; ! = not active in a repeat; [ ] = another dose, or the depositor's remark. The call rests on the fitted dose curve; in most records, active means well fitted curve in the direction sought with a large enough effect; inconclusive means small, poorly fitted or top-dose-only effect, or another doubt; inactive means no such curve, though single readings can be large; an effect the other way counts as inactive or inconclusive. Potency means the concentration at half of the fitted maximal effect.

SMILES	HT1080 IDH1KD tx	MCF10A rereplic	HT1080-NT tox	KB-3-1 cytotox	KB-V1 MDR tox	SW480 rerep
CCc1ccc(/C=C2\SC(=S)N(CCCC(=O)N(CCO)c3ccccc3)C2=O)cc1	?	.	?	?	i	.
NC(N)=Nc1nc(-c2ccccc2)c2cc(F)ccc2n1	21µM*	?	21µM*	23µM*	i	8%[1.84 µM]
O=C(CCNC(=O)c1ccc(Br)cc1)NCCCSc1ccccc1	-1%	2%	-2%	i	i	1%
O=C(Nc1ccc2oc(-c3cccnc3)nc2c1)c1ccc(Br)cc1	.	.	.	i	?	.
Cc1ccccc1NC(=O)COC(=O)c1ccc(S(C)(=O)=O)c([N+](=O)[O-])c1	10µM*	?	?	21µM*!	i	7.3µM*
Cc1ccc(NC(=O)CSc2ncnc3c2sc2ccccc23)cc1C	.	.	.	i	i	.
C=CCNC(=S)N/N=C/c1ccc(N(CC)Cc2ccccc2)cc1	?	?	-15%	?	13µM*	18µM*
CSc1cccc(CN2CCCC(C(=O)Nc3cccc(-n4cccn4)c3)C2)c1 (configuration not stated)	-8%	?	-11%	.	.	16µM*
O=C(Nc1nnc(SCc2ccc(F)cc2)s1)c1ccccn1	?	?	?	?	?	13µM*
CCN(CC)c1ncnc2c1ncn2[C@H]1CN(C2CCCC2)C[C@@H](CO)O1	8%	.	19%	i	i	.
COc1ccc(-c2coc3c(C(=O)NCC(C)C)cccc23)c(C)c1	?	.	?	?	15µM*	.
CCN1CCN(c2cc(C)c3cc(NC(=O)c4cc(Br)ccc4Cl)ccc3n2)CC1	.	.	.	i	?	.
COc1ccc(Nc2nc(OC)nc(OC)n2)cc1	3%	-4%	18%	i	i	1%
Cc1cc(C)n(-c2nc(SCCN(C)C)c3c4c(sc3n2)COC(C)(C)C4)n1	?	?	18µM*	i	?	?
C[C@@H](C(=O)O)c1ccc(-c2ccccc2)c(F)c1	.	2%[20.6 µM]	.	.	.	-9%[20.6 µM]
COc1ccc(C(=O)CN2C(=O)N(c3cc(C)cc(C)c3)S(=O)(=O)c3ccccc32)cc1	.	.	.	i	i	.
Cc1ccc(CNC(=O)C2CCN(c3nn4c(=O)cc(C)nc4s3)CC2)cc1	-5%	0%	-4%	i	i	-38%
Cn1c(=O)n(C)c2cc(NC(=O)CCl)ccc21	?	18µM*	?	4.6µM*	16µM*	?
COc1cccc(NC(=O)CN(C)C(=O)C(CCSC)NC(=O)c2ccco2)c1 (configuration not stated)	-2%	-1%	-7%	i	18µM*	1%
CC(=O)Nc1cc(-c2cccc(C(=O)NCCO)c2)cn2c(-c3ccc(F)cc3)cnc12	-26%	.	?	i	i	.
COc1cccc(C(=O)c2cn(CC(=O)NCc3ccccc3Cl)c3nc(C)ccc3c2=O)c1	.	.	.	i	i	.
CCOc1ccc(N2C(=O)CC(NCCc3c[nH]c4ccccc34)C2=O)cc1 (configuration not stated)	-1%	-1%	-3%	i	i	2.9µM*
O=C(Nc1ccccc1)c1nc(S(=O)(=O)Cc2ccccc2F)ncc1Cl	.	.	.	i	i	.
C/C(CC1CC(C)(C)OC1=O)=N\NC(N)=S (configuration not stated)	8%	-21%	3%	i	i	1%
